The results in this text go back to PubChem BioAssay (NCATS).

Molecules are shown by their SMILES. “And” between values parts separate entries of the source, which are not always exact repeats. Equal values may be shown once. A number with no mark means an inactive call. Results filed as inconclusive are left out. The source made the active and inactive calls. Unless noted, the call rests on the fitted dose curve; in most records, active means well fitted curve in either direction with a large enough effect (not every such curve was filed as active); inconclusive means small, poorly fitted or top-dose-only effect, or another doubt; inactive means flat fitted curve, though single readings scatter.

Assay [1] can be described thus: AP1 Signaling Pathway (AID 357).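 Further: ME-180 reporter cells stimulated with EGF at its EC50 level; on the % scale 0 is the no-effect control and ±100 the full control effect.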 The conditions noted are these: ME-180 AP-1-bla reporter, EGF-induced, beta-lactamase ratio, 5 h. The gist of the method: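 Modulation of EGF-driven AP-1 transcription was assessed with a beta-lactamase reporter in ME-180 cells. Compound and EC50 EGF were co-incubated 5 hours at 37 °C before 2.5-hour CCF4 loading at room temperature and dual-emission reading.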

In assay [2] the target is Cytochrome P450 1A2 (Homo sapiens) (UniProt P05177). The experiment in a line: p450-cyp1a2 (AID 410; calls by dose curve; further: potency means the concentration at half of the fitted maximal effect;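 on activity change, negative = inhibition: -100% = full effect of reference inhibitor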). To be noted: recombinant CYP1A2, luciferin-ME demethylation, luminescence; series mostly up to 57 µM. The procedure, abridged: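 20nM CYP1A2 with 100uM Luciferin-ME (at Km) in 100mM KPO4; compound preincubated 10 min, NADPH regeneration added, 60 min at room temperature. Luciferin quantified by luminescence after detection reagent; normalized to 57 uM furafylline.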
Chain of Cytochrome P450 1A2 (Homo sapiens) (P05177 whole entry, looked up): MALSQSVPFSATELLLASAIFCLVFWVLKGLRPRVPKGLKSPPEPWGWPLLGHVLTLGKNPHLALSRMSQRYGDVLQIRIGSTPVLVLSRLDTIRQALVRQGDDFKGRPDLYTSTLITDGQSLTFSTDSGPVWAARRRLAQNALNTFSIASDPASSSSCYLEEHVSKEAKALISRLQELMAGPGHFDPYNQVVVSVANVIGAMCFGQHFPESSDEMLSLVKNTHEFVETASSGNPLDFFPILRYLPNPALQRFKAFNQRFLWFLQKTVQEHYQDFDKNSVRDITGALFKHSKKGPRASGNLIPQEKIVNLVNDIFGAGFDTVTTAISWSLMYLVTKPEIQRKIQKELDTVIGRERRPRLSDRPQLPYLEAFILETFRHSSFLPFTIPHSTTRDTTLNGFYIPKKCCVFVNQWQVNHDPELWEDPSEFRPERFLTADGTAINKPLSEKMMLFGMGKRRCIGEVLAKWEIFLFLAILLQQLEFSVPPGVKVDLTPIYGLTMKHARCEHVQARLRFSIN

A short description of assay [3]: NFAT Signaling Pathway (AID 444).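 Further: carbachol stimulus at about its EC50 of 1 µM final; on the % scale 0 is the no-effect control and ±100 the full control effect.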 The conditions noted are these: Jurkat NFAT-bla M1, carbachol, beta-lactamase ratio, 5 h. The procedure, abridged:
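Jurkat cells carrying an NFAT-driven β-lactamase reporter and co-transfected muscarinic M1 receptor were treated with compound plus carbachol (1 uM final, an EC50 level) for 5 h at 37 °C. CCF4 loading followed for 1 h at RT; 460/530 nm ratio gave %activity.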

A short description of assay [4]: Stat Signaling Pathway (AID 446).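 Further: ME-180 cervical cancer cells given 40 pM IL-6 alongside compound; SIE-controlled beta-lactamase reporter measured as 460/530 nm FRET emission ratio; on the % scale 0 is the no-effect control and ±100 the full control effect.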 The conditions noted are these: ME-180 SIE beta-lactamase reporter, IL-6 stimulated, 5 h; series mostly up to 17.2 µM. The gist of the method: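 Reporter line: ME-180 cervical carcinoma, SIE-beta-lactamase. Treatment: compound with 40 pM IL-6, 5 hrs, 37 C, in low-serum OPTI-MEM with 10 mM HEPES pH 7.3. Detection: 460/530 nm fluorescence.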

Assay [5] addresses Glucocorticoid receptor (Homo sapiens) (UniProt P04150). Kind of assay: GR-GFP Redistribution (AID 450;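 active means compounds whose dose series gives a full or clear partial fitted curve of increased nuclear translocation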; further: potency means the concentration at half of the fitted maximal effect). To be noted: U2OS GR-GFP nuclear translocation, laser cytometry, 2 h.
For assay [6] the target is unchanged. The experiment in a line: GR-EFC Redistribution (AID 451; calls by dose curve; further: potency means the concentration at half of the fitted maximal effect). The conditions noted are these: CHO-K1 GR-EFC translocation, beta-gal luminescence, 2 h. The gist of the method: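 CHO-K1 cells stably expressing nuclear-localized β-gal enzyme acceptor and GR fused C-terminally to the enzyme donor fragment; ligand-driven nuclear translocation restores β-gal by complementation. Compounds titrated up to 46 uM final, 2 h at 37 °C; luminescence read.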

The target in assay [7] is Mitogen-activated protein kinase 10 (Mus musculus) (UniProt Q61831). Kind of assay: JNK3 AlphaScreen Assay (AID 530).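 Further: kinase came from lysate of stimulated human HepG2 cells; signal reports phosphorylation of biotinylated GST-cJun 1-79 at Ser73 with 10 µM ATP; on the % scale 0 is the no-effect control and ±100 the full control effect.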 To be noted: JNK3 lysate, c-Jun phosphorylation; series mostly up to 57.1 µM. The procedure, abridged:
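Inhibitors reduce antibody binding to phosphorylated biotin-cJun, lowering AlphaScreen luminescence. Lysates from HepG2 cells pre-activated by IL-1beta plus TNF-alpha supplied JNK3; compounds were titrated.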
For orientation: In Alpha technology, singlet oxygen from a donor bead excites a nearby acceptor bead.

A short description of assay [8]: Cell Viability - BJ (AID 421; calls by dose curve;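 further: potency means the concentration at half of the fitted maximal effect; cells exposed to compound for 40 hours at 37 °C before readout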). The conditions noted are these: BJ fibroblast viability, qHTS. The procedure, abridged: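 Cytotoxicity as drop in intracellular ATP (CellTiter-Glo, 20 min RT) after 40 hr compound exposure of BJ fibroblasts at 37 °C. Titrations scaled between DMSO and 100 uM tamoxifen, Hill-fitted for AC50.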
In general terms: In qHTS, concentration-response curves come from the screen itself.

Assay [9] can be described thus: Cell Viability - Jurkat (AID 426;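 active means dose-dependent loss of cell ATP signal giving a full or clear fitted curve, ranked by lower potency value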; further: potency means the concentration at half of the fitted maximal effect). To be noted: qHTS. The gist of the method:
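Jurkat (Clone E6-1) cells, 5000/well in complete medium, exposed to compounds for 40 hr at 37C; intracellular ATP measured by CellTiter-Glo luminescence after 20 min at room temperature. AC50 from Hill fits.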

The nature of assay [10]: Cell Viability - Hek293 (AID 427;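 active means compounds whose dose-response curve shows a full or clear partial loss of cell viability, called from curve shape rather than a numeric limit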;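 further: potency means the concentration at half of the fitted maximal effect; cells exposed to compound for 40 hours at 37 °C before reading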). To be noted: qHTS. The gist of the method: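 Luminescent ATP content (CellTiter-Glo, 20 min at room temperature) was measured after a 40 hr, 37 °C compound exposure of HEK293 cells. AC50 values came from Hill-equation fits of qHTS concentration-response data normalized to DMSO and 100 uM tamoxifen.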
Assay [11] in a line: Cell Viability - HepG2 (AID 433; calls by dose curve;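 further: potency means the concentration at half of the fitted maximal effect; potency for ATP loss meaning cytotoxicity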). To be noted: qHTS. The gist of the method: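 ATP luminescence (CellTiter-Glo) after 40 h compound exposure, 37 °C, HepG2, 1500 cells/well, complete medium. Normalized: DMSO = basal, 100 uM tamoxifen = 100% inhibition. AC50 via standard Hill equation.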
A short description of assay [12]: Cell Viability - SK-N-SH (AID 435; calls by dose curve; further: potency means the concentration at half of the fitted maximal effect). The conditions noted are these: SK-N-SH neuroblastoma cell viability qHTS. The procedure, abridged:
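CellTiter-Glo ATP luminescence, 20 min RT read; cells pre-plated 5 hr, compound 40 hr at 37 °C, 1500 cells/well, complete medium. Normalized DMSO = 0, 100 uM tamoxifen = 100% inhibition; Hill-fit AC50.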

The nature of assay [13]: Cell Viability - NIH 3T3 (AID 541; active means well fitted curve in the direction sought with a large enough effect; an effect the other way counts as inactive or inconclusive; further: potency means the concentration at half of the fitted maximal effect; nearly all actives have a fitted effect of over 25% in size). To be noted: NIH 3T3 cell viability, qHTS; activity change, negative = cytotoxicity: at 92.2 µM (top of the series). The gist of the method: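 Mouse NIH 3T3 fibroblasts, 1000 cells/well, rested 5 hr at 37 °C, then exposed to compound for 40 hr at 37 °C in complete medium. Viability read as intracellular ATP by CellTiter-Glo luminescence; AC50 from Hill-equation fits of concentration-response data.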

The nature of assay [14]: Cell Viability - HUV-EC-C (AID 542; active means well fitted curve in the direction sought with a large enough effect; an effect the other way counts as inactive or inconclusive; further: on the % scale 0 is the no-effect control and ±100 the full control effect; nearly all actives have a fitted effect of over 35% in size). To be noted: HUV-EC-C endothelial cell viability, qHTS; series mostly up to 92.2 µM. The gist of the method:
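HUV-EC-C human vascular endothelial cells, 1000/well, exposed to compound for 40 hr at 37 °C in complete medium. Intracellular ATP was read by CellTiter-Glo luminescence. AC50 came from Hill-equation fits of concentration-response data.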

Assay [15] in a line: Cell Viability - SH-SY5Y (AID 544; active means well fitted curve in the direction sought with a large enough effect; an effect the other way counts as inactive or inconclusive; further: potency means the concentration at half of the fitted maximal effect; nearly all actives have a fitted effect of over 55% in size). To be noted: SH-SY5Y neuroblastoma cell viability; series mostly up to 92.2 µM. The gist of the method:
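SH-SY5Y human neuroblastoma cells (1500/well) incubated 5 h, then compound-treated 40 h at 37 °C in complete medium. Viability read as intracellular ATP by CellTiter-Glo luminescence after 20 min; AC50 from Hill-equation fits of qHTS concentration-response.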

The nature of assay [16]: Cell Viability - Renal Proximal Tubule (AID 545; active means well fitted curve in the direction sought with a large enough effect; an effect the other way counts as inactive or inconclusive; further: potency means the concentration at half of the fitted maximal effect; nearly all actives have a fitted effect of over 40% in size). The conditions noted are these: renal proximal tubule cells viability, primary cells of rat origin; activity change, negative = cytotoxicity: at 91.7 µM (top of the series). The procedure, abridged: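 Rat kidney proximal tubule cells, freshly isolated; 1000 cells/well, 5 hr settle, compound 40 hr 37 °C. CellTiter-Glo 20 min RT, luminescence read. AC50 by standard Hill fit.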

Chain of Glucocorticoid receptor (Homo sapiens) (P04150 whole entry, looked up, the tested form may be a part): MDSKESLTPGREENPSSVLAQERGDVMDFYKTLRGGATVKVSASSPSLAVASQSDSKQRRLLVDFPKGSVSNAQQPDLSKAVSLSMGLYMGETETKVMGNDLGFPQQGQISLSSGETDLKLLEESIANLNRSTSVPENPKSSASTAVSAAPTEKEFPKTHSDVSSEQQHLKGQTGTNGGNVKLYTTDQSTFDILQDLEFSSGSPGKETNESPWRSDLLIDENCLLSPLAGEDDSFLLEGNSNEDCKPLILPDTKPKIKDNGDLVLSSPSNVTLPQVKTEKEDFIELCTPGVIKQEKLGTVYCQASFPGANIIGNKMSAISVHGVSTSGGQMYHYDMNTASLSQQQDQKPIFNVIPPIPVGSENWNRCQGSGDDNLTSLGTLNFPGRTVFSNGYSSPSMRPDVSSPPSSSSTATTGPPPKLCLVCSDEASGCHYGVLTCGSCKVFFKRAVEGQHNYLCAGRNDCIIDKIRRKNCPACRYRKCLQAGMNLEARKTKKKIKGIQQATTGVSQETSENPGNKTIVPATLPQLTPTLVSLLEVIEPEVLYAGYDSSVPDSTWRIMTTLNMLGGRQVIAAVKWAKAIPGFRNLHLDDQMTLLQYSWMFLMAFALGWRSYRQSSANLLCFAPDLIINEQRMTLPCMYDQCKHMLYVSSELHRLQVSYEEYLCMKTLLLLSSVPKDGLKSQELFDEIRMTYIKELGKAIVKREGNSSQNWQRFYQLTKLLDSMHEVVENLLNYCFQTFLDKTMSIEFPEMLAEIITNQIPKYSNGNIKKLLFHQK

With `FC(F)(F)c1ccccc1-n1ccnc1`, the activity change, negative = inhibition in assay [1] (at 38 µM (top of the series)) was 7.15%; in assay [3] (at 38 µM (top of the series)), -3.5%. Besides, the Potency in assay [2] was 2.51 µM (active) and 251 nM (active); in assay [5], more than 46 µM; in [6], more than 46 µM. Besides, the call in assay [4] was inactive. Moreover, the Potency entry in assay [7] was “inactive”.

As for `CCN(CC)CC(=O)Nc1c(C)cccc1C`, the activity change, negative = inhibition in [1] (at 17.2 µM (top of the series)) is 8.06% and 2.56% and 5.37%; in [1] (at 38 µM (top of the series)) it was 19.9%; in assay [3] (at 17.2 µM (top of the series)) it was -9.77% and 9.98% and -29.3%; in assay [3] (at 38 µM (top of the series)), 0.823%. Moreover, the call in assay [4] was inactive. The Potency entry in [7] is “inactive”.

Turning to `C[C@]12CCC(=O)C=C1CC[C@@H]1[C@@H]2CC[C@@]2(C)[C@H]1CC[C@]2(O)C(=O)CO`, the activity change, negative = inhibition in assay [1] (at 17.2 µM (top of the series)) was 14.7%; in assay [3] (at 17.2 µM (top of the series)), 2.94%. Further, in assay [4], the compound was classed as inactive.

Turning to `c1cc(CN2CCCCC2)cc(OCCCNc2nc3ccccc3s2)c1`, the activity change, negative = inhibition in [1] (at 38 µM (top of the series)) is 6.03%. Also, the Potency was 15.8 µM (active) and 31.6 µM (active) in [2]; more than 46 µM in [5]; more than 46 µM in assay [6]. The result in assay [4] was inactive. For the same compound, in assay [7], the Potency result is “inactive”.

As for `COc1cc2c(cc1OC)-c1cc(=Nc3c(C)cc(C)cc3C)n(C)c(=O)n1CC2`, the activity change, negative = inhibition in assay [1] (at 38 µM (top of the series)) is -25.7%; in [3] (at 38 µM (top of the series)), -16.6%. Further, the Potency entry in assay [2] and in [7] was “inactive” each time. Besides, in assay [6], the Potency was more than 46 µM.

As to `C[C@]12C=CC(=O)C=C1CC[C@H]1[C@@H]3C[C@@H](O)[C@](O)(C(=O)CO)[C@@]3(C)C[C@H](O)[C@@]12F`, the activity change, negative = inhibition is -5.22% in [1] (at 17.2 µM (top of the series)) and 16.1% in assay [3] (at 17.2 µM (top of the series)). The outcome in [4] was inactive.

Regarding `Nc1ncn([C@@H]2O[C@H](CO)[C@@H](O)[C@H]2O)c(=O)n1`, the Potency in [8] was more than 92 µM; in [9], 1.01 µM (active); in assay [10], 6.9 µM (active); in assay [11] it was more than 92 µM; in assay [12], 16.6 µM (active); in [13] it was 5.01 µM (active). The Potency was 6.31 µM (active) in [15] and 15.8 µM (active) in [16]. In addition, the Potency result in assay [7] and in assay [14] was “inactive” in each case.

Regarding `COC(=O)[C@@H](N)Cc1ccc(O)c(O)c1`, the activity change, negative = inhibition in assay [1] (at 38 µM (top of the series)) is 2.14%; in [3] (at 38 µM (top of the series)), 5.8%. Also, the result in [4] was inactive. In addition, the Potency result in [7] was “inactive”.

As for `CN(C)CCCN1c2ccccc2Sc2ccccc21`, in [3] (at 38 µM (top of the series)), the activity change, negative = inhibition is -83.6% (active). Also, the compound was called inactive in [4]. Also, in assay [7], the Potency entry was “inactive”.

As for `O=C(O)CCCCCCCC(=O)O`, the Potency entry in [2] and in assay [7] was “inactive” in each case. Besides, in assay [3] (at 38 µM (top of the series)), the activity change, negative = inhibition was -0.521%.
